The full ranking holds about 33,000 sequences; the median of “E-score (-0.5 to 0.5)” is about -0.054, and the highest 2% start at about 0.35. The full list was thinned out, with the highest values kept by preference.
The sequences below were run against T1, Stb5 (UniProt P38699) (assay: PBM E-score (8-mer binding enrichment) (E-score (-0.5 to 0.5)); higher = stronger / more preferred TF binding). Conditions: protein concentration: 200 nM; construct: GST-full length.
T1 sequence: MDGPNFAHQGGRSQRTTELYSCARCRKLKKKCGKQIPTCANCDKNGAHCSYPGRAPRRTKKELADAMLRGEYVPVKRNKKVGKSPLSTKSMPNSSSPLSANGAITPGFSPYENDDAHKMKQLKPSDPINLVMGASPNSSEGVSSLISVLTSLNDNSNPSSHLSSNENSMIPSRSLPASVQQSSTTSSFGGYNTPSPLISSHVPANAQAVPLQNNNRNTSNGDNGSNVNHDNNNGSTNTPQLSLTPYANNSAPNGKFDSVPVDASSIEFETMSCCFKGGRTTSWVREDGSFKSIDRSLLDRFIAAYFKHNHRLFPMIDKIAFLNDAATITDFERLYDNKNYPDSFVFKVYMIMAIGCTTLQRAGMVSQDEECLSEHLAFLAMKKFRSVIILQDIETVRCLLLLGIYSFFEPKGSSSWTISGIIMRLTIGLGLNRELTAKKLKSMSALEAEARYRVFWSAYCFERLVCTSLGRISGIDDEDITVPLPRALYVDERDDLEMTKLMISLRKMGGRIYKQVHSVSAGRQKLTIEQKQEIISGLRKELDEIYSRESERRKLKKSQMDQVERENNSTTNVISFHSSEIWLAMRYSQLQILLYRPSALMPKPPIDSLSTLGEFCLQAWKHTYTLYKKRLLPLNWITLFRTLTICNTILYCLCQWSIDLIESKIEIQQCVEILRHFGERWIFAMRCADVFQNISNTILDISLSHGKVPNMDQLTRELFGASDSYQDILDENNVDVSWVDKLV
Protocol: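 Universal 'all 10-mer' protein binding microarrays (Agilent AMADID 015681) probed with GST-tagged S. cerevisiae TFs (full-length or DBD) made by in vitro transcription/translation (PURExpress), about 100-200 nM. Bound TF was detected with fluorescent anti-GST. Each ungapped 8-mer (which stands for itself and its reverse complement) is scored by the PBM enrichment score (E-score), a modified Wilcoxon-Mann-Whitney statistic from -0.5 to +0.5, computed with the Universal PBM Analysis Suite. Scale: above 0.35 generally sequence-specific binding.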

Row | Sequence | PBM E-score
1 | CGGAGGGC | -0.0349
2 | GACTCCGC | 0.333
3 | CCCCGTGA | 0.146
4 | AACCGACG | 0.286
5 | ATGAGGCA | -0.24
6 | CGGAGTGA | 0.391
7 | TATGTCCA | 0.133
8 | CCTGATAA | -0.0146
9 | CTCCGTTA | 0.299
10 | ATCTGCCA | -0.118
11 | GGGGGTCA | -0.125
12 | GCCGCGGC | 0.331
13 | CCTCTAAA | -0.196
14 | TAGCGATA | 0.0393
15 | ACTCTAAA | 0.01
16 | CACCGAGA | 0.151
17 | AGGTTGTC | -0.204
18 | AAGGCTCT | -0.214
19 | ACCGCTGC | 0.364
20 | CCTCCTAG | -0.267
21 | CCTCGGTA | 0.223
22 | CCTTGACA | -0.071
23 | TGTGCTAA | 0.0576
24 | CTTCCCGC | 0.129
25 | AGGGGATA | 0.0586
26 | CACAGCGG | 0.286

Row | Sequence | PBM E-score
27 | TGTATTAA | -0.0825
28 | CGGCCGAC | 0.205
29 | CGGCCTCC | 0.129
30 | CTATGTCC | 0.232
31 | TCACCCGA | 0.089
32 | CCCCCGCC | 0.313
33 | GACCGACA | 0.341
34 | AGGTACTA | 0.16
35 | ACCGCCTA | 0.206
36 | CACCGGAA | 0.293
37 | AGTGTTTA | -0.0504
38 | ATGTCCGG | 0.415
39 | CGGAGGTA | 0.434
40 | CGCACCGA | 0.272
41 | ACGCTGGC | -0.0211
42 | AAAGGCCC | 0.274
43 | ATAACACA | -0.107
44 | AGTGCCGC | 0.381
45 | ATTCCCGA | 0.379
46 | AGACGCCA | -0.181
47 | CTCAATCA | -0.00421
48 | AAACCCGT | 0.318
49 | CCCCGCGG | 0.349
50 | CGCGGGGA | 0.305
51 | GCCGACGC | 0.316
52 | ACGGTACC | 0.283

Row | Sequence | PBM E-score
53 | CGGCTTTA | 0.439
54 | CACCGCAC | 0.357
55 | CCGGGTCA | 0.176
56 | ACCTCCGT | 0.302
57 | ACGACGCG | -0.0646
58 | GGACCGCA | 0.188
59 | ACGCCGTG | 0.297
60 | GGGAGTCA | -0.163
61 | CTCTTATC | -0.11
62 | GTCCACGA | -0.134
63 | AAAGACCA | -0.216
64 | AAAGTCCA | -0.136
65 | CCGCTCGC | 0.373
66 | AGGCGGGG | 0.38
67 | ACACACCC | 0.0669
68 | AGATCCAC | -0.00803
69 | AAGGACCT | 0.00048
70 | GTCCGGAC | 0.348
71 | GGCCGACA | 0.327
72 | ATTCACAC | -0.136
73 | CGCCGGCA | 0.354
74 | ACGGGGCC | 0.221
75 | CGGTCGTC | 0.0319
76 | AGACCGCT | 0.345
77 | ACCTTTGC | -0.0619
78 | CGACGATC | -0.058

Row | Sequence | PBM E-score
79 | AGCGACGG | 0.245
80 | CGCGGTAG | 0.249
81 | ATAAGACC | 0.397
82 | AACGCCGC | 0.448
83 | CGGCGCTA | 0.447
84 | AATGAGAG | -0.228
85 | ACGGCGAC | 0.264
86 | TACCGCCA | 0.323
87 | CGGCACCA | 0.394
88 | ATCACCAG | -0.0626
89 | GAACTGCC | -0.118
90 | GCCGCTAC | 0.39
91 | CTGCGGTA | 0.254
92 | ATGCCTTA | -0.338
93 | AACTCCGT | 0.444
94 | AGGGGCGG | 0.36
95 | AAAGAGAA | -0.00974
96 | ACGGGGTA | 0.248
97 | GACGGCGC | 0.199
98 | GAGCTCGA | -0.257
99 | ACAAGTGT | -0.136
100 | ATGAGCTC | -0.262
101 | CTCCGGAG | 0.283
102 | AGCACGGG | 0.199
103 | CTGCCGAC | 0.15
104 | CGGCGCCA | 0.377

Row | Sequence | PBM E-score
105 | ACCCCAGC | -0.0864
106 | ATCCCGAG | 0.161
107 | ACGGGAAT | 0.371
108 | AGTCGGAA | 0.221
109 | GGGCATGA | -0.083
110 | TAGCTGCA | -0.191
111 | AACGCCTT | -0.00961
112 | ATATCTCC | 0.397
113 | AACCCTTA | -0.147
114 | GTAGGCAA | -0.246
115 | CGTGATAC | -0.0683
116 | AGGGTGTA | -0.236
117 | AACCTTCC | -0.135
118 | CCCATTGC | 0.0345
119 | AACCGCTC | 0.119
120 | ACCATCCA | -0.118
121 | AGCCTGCC | -0.229
122 | CCGACAAA | 0.353
123 | ATAGAGTA | -0.0125
124 | CAGCCATA | -0.263
125 | ATAATACC | 0.368
126 | ATATCCCC | 0.395
127 | ATCCTTTC | -0.195
128 | CCAATTCA | -0.261
129 | AACCCCGG | 0.453
130 | ACCGGCAA | 0.241

Row | Sequence | PBM E-score
131 | CAACACCA | -0.1
132 | AGCCGGCG | 0.248
133 | AACCCGGG | 0.262
134 | AAAGTTTG | -0.169
135 | AACCGCCC | 0.107
136 | AACCCGTC | 0.183
137 | CGGTATAG | 0.179
138 | CGGACTCC | 0.231
139 | CGGCCCGC | 0.188
140 | GAGTCCCC | -0.12
141 | GCTTCGAA | -0.0877
142 | TGGTTTAA | -0.231
143 | CGTACCGC | 0.302
144 | CGCCCCCG | 0.209
145 | GTCGGAAC | 0.315
146 | ACGCGGAC | 0.241
147 | CGGACTAA | 0.428
148 | CGGACATA | 0.474
149 | AAAAGCCT | -0.122
150 | GGGGGGTA | 0.0523
151 | ATACATGG | -0.155
152 | AGGCGCGA | -0.00867
153 | GCGGCGGA | 0.333
154 | ATAAGCCC | 0.406
155 | AATCCCAA | 0.0066
156 | AGCGGTCA | 0.29

Row | Sequence | PBM E-score
157 | GGGTCCGA | 0.332
158 | TAGACCAA | -0.239
159 | CGACCTAA | 0.017
160 | AATTTTAT | 0.292
161 | CGGGACTC | 0.184
162 | GCGCCTCC | -0.0611
163 | CTGGACTA | -0.143
164 | CCGATCGG | 0.413
165 | CTCGGTCC | 0.242
166 | CGCTCCGC | 0.164
167 | ACGCCAGC | -0.181
168 | AGGTGTCA | 0.12
169 | AGGCGGTA | 0.287
170 | ATAGCGCC | 0.361
171 | ACGCCGTA | 0.204
172 | ACGGAGCT | 0.373
173 | GAGACCGC | 0.311
174 | ACTGGGGG | -0.28
175 | AGCCCAAA | 0.106
176 | CGCACCTC | -0.0539
